Source: PubChem BioAssay (NCATS)
Inconclusive results are not listed. The source made the active and inactive calls. Calls follow the shape of the dose curve; as a rule, active = well fitted curve in the direction sought with a large enough effect; inconclusive = small, poorly fitted or top-dose-only effect, or another doubt; inactive = no such curve, though single readings can be large; an effect the other way counts as inactive or inconclusive. Numbered stars: 1 amine (or outer) side, 2 acyl side, 3 side chain; on linkers, the order of the positions; unused ones are H or OH. Bridge positions count the residues as written; N and C are the ends. Square brackets hold non-standard residues; d marks the D form. Peptide text beside a SMILES is read from it. I, II: the chains in the order shown. Actinocin(9to1) = Cc1c2oc3c(C)ccc(C(=O)[*:1])c3nc-2c(C(=O)[*:2])c(N)c1=O; NMeV = CN[C@H](C(=O)O)C(C)C; Sar = CNCC(=O)O

Key:
[1] = qHTS of pediatric cancer cell lines to identify multiple opportunities for drug repurposing: Confirmatory screen for NB-EBc1 cells (AID 1347115);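 also: cells exposed to compound for 48 h before the viability read; nearly all actives have a fitted effect of over 45% in size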
In short: (§1)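 Cells (500-1,000/well) in growth media were settled 5 h at 37 degrees C, then given compounds for 48 h. Viability was read as CellTiter-Glo luminescence. Primary runs used MIPE at 11 points (0.78 nM-46 µM) and NPC at 8 points (0.59 nM-46 µM); follow-ups used 11 points.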

[2] = qHTS of pediatric cancer cell lines to identify multiple opportunities for drug repurposing: Confirmatory screen for BT-37 cells (AID 1347117); also: nearly all actives have a fitted effect of over 55% in size
In short: as §1

[3] = qHTS of pediatric cancer cell lines to identify multiple opportunities for drug repurposing: Confirmatory screen for TC32 cells (AID 1347118);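 also: cells exposed to compound for 48 h before the read; nearly all actives have a fitted effect of over 65% in size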
In short: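 Luminescent ATP read-out (CellTiter-Glo) of metabolically active TC32 cells after 48 h exposure. Concentration-response curves came from 11-point (MIPE, 0.78 nM–46 µM) or 8-point (NPC, 0.59 nM–46 µM) primary titrations; follow-up used 11 points.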

[4] = qHTS of pediatric cancer cell lines to identify multiple opportunities for drug repurposing: Confirmatory screen for control Hh wild type fibroblast cells (AID 1347121); also: nearly all actives have a fitted effect of over 70% in size
In short: as §1

[5] = qHTS of pediatric cancer cell lines to identify multiple opportunities for drug repurposing: Confirmatory screen for Rh41 cells (AID 1347123);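 also: 48 h compound exposure; nearly all actives have a fitted effect of over 60% in size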
In short: as §1

[6] = qHTS of pediatric cancer cell lines to identify multiple opportunities for drug repurposing: Confirmatory screen for RD cells (AID 1347124);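 also: cells exposed to compound for 48 h before viability readout; nearly all actives have a fitted effect of over 65% in size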
In short: as §1

[7] = qHTS of pediatric cancer cell lines to identify multiple opportunities for drug repurposing: Confirmatory screen for DAOY cells (AID 1347114); also: nearly all actives have a fitted effect of over 65% in size
In short: (§2)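 Viability measured as metabolically active cells via CellTiter-Glo luminescence following 48 hours of compound exposure, 11-point dilutions in confirmatory testing. 500-1,000 cells/well plated 5 hours before dosing; controls were DMSO and 2.3 µM bortezomib.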

[8] = qHTS of pediatric cancer cell lines to identify multiple opportunities for drug repurposing: Confirmatory screen for SJ-GBM2 cells (AID 1347116); also: nearly all actives have a fitted effect of over 60% in size
In short: as §2

[9] = qHTS of pediatric cancer cell lines to identify multiple opportunities for drug repurposing: Confirmatory screen for U-2 OS cells (AID 1347122); also: nearly all actives have a fitted effect of over 65% in size
In short: as §1

[10] = qHTS of pediatric cancer cell lines to identify multiple opportunities for drug repurposing: Confirmatory screen for Rh30 cells (AID 1347126); also: nearly all actives have a fitted effect of over 55% in size
In short: as §1

Measured: Potency
Potency is read from the fitted curve at half-maximal effect.

OC[C@H]1O[C@@H](n2cnc3c(=S)nc[nH]c32)[C@H](O)[C@@H]1O
active: [1] 3.69 µM | [2] 2.93 µM | [3] 2.33 µM | [5] 10.4 µM
inactive: [4] | [6]

C[C@]12C=CC(=O)C=C1CC[C@@H]1[C@@H]2[C@@H](O)C[C@@]2(C)[C@H]1CC[C@]2(O)C(=O)CO
active: [3] 26.1 µM
inactive: all other assays above

C[C@@H]1C[C@H]2[C@@H]3CCC4=CC(=O)C=C[C@]4(C)[C@@]3(F)[C@@H](O)C[C@]2(C)[C@H]1C(=O)CO
not listed: [5]
inactive: all other assays above

C[C@H]1C[C@H]2[C@@H]3CCC4=CC(=O)C=C[C@]4(C)[C@@]3(Cl)[C@@H](O)C[C@]2(C)[C@@]1(O)C(=O)CO
not listed: [5]
inactive: all other assays above

CC(=O)OCC(=O)[C@@]12N=C(C)O[C@@H]1C[C@H]1[C@@H]3CCC4=CC(=O)C=C[C@]4(C)[C@H]3[C@@H](O)C[C@@]12C
inactive: [7] | [9]
active: [8] 1.04 µM | [2] 0.657 µM | [3] 0.369 µM

NC(CO)(CO)CO
active: [3] 11.7 µM
not listed: [10]
inactive: all other assays above

CCCCC(CC)CN=C(N)NC(N)=NCCCCCCN=C(N)NC(N)=NCC(CC)CCCC (centres undefined)
active: [7] 4.14 µM | [1] 9.27 µM | [8] 1.17 µM | [2] 8.27 µM | [3] 8.27 µM | [4] 2.93 µM | [9] 4.65 µM | [5] 7.37 µM | [6] 1.04 µM | [10] 1.47 µM

CC1(C)O[C@@H]2C[C@H]3[C@@H]4CCC5=CC(=O)CC[C@]5(C)[C@@]4(F)[C@@H](O)C[C@]3(C)[C@]2(C(=O)CCl)O1
not listed: [5]
inactive: all other assays above

C[C@@H]1CN(CCCn2c3ccccc3c3ccccc32)C[C@H](C)N1
inactive: [9]
active: [7] 20.8 µM | [1] 14.7 µM | [5] 16.5 µM | [10] 26.1 µM

CCCCCCC[N+](CC)(CC)CCCCc1ccc(Cl)cc1
inactive: [7] | [9] | [6]
active: [2] 5.22 µM | [4] 9.27 µM | [10] 10.4 µM

C[C@]12C=CC(=O)C=C1[C@@H](F)C[C@@H]1[C@@H]2[C@@H](O)C[C@@]2(C)[C@H]1CC[C@]2(O)C(=O)CO
not listed: [5] | [8]
inactive: all other assays above

CCCC(=O)O[C@]1(C(=O)CO)CC[C@H]2[C@@H]3CCC4=CC(=O)CC[C@]4(C)[C@H]3[C@@H](O)C[C@@]21C
not listed: [5]
inactive: all other assays above

Oc1ccc(O)cc1
active: [1] 14.7 µM | [3] 20.8 µM
not listed: [5] | [7]
inactive: all other assays above

CCOc1ccc2nc3cc(N)ccc3c(N)c2c1
active: [3] 2.61 µM | [9] 0.585 µM | [5] 14.7 µM

C[n+]1c2cc(N)ccc2cc2ccc(N)cc21 (tested in a mixture with another compound)
active: [7] 6.57 µM | [8] 13.1 µM | [2] 0.827 µM | [3] 5.85 µM | [4] 7.37 µM | [9] 16.5 µM | [5] 5.22 µM | [6] 0.657 µM | [10] 6.57 µM

CC(=O)OCC(=O)[C@@]12OC(C)(C)O[C@@H]1C[C@H]1[C@@H]3C[C@H](F)C4=CC(=O)C=C[C@]4(C)[C@@]3(F)[C@@H](O)C[C@@]12C
not listed: [2] | [4]
inactive: all other assays above

COCc1c(C(C)C)nc(C(C)C)c(/C=C/[C@@H](O)C[C@@H](O)CC(=O)O)c1-c1ccc(F)cc1
active: [7] 0.414 µM | [1] 4.14 µM | [8] 2.61 µM | [2] 1.65 µM | [3] 0.928 µM | [9] 0.261 µM | [5] 2.33 µM | [6] 0.928 µM | [10] 0.414 µM
inactive: [4]

CN(C)/N=N/c1nc[nH]c1C(N)=O
active: [1] 18.5 µM | [3] 23.3 µM
not listed: [8]
inactive: all other assays above

CC(C)(C(=O)c1cccnc1)c1cccnc1
active: [3] 3.29 µM
not listed: [2] | [8]
inactive: all other assays above

COc1c(C)c2c(c(O)c1C/C=C(\C)CCC(=O)O)C(=O)OC2
active: [9] 1.85 µM | [5] 1.17 µM | [10] 1.31 µM

COc1cc(C=C2CCC/C(=C\c3ccc(O)c(OC)c3)C2=O)ccc1O
active: [7] 14.7 µM | [1] 23.3 µM | [8] 18.5 µM | [2] 5.85 µM | [3] 0.414 µM | [5] 14.7 µM | [6] 9.27 µM | [10] 20.8 µM
inactive: [4]

CC(=O)OCC(=O)[C@@]1(O)[C@H](C)C[C@H]2[C@@H]3CCC4=CC(=O)C=C[C@]4(C)[C@@]3(F)[C@@H](O)C[C@@]21C
inactive: [1]
active: [3] 18.5 µM | [9] 20.8 µM

CC(=O)OCC(=O)[C@@]1(O)CC[C@H]2[C@@H]3CCC4=CC(=O)C=C[C@]4(C)[C@H]3[C@@H](O)C[C@@]21C
not listed: [2]
inactive: all other assays above

C=C1C[C@H]2[C@@H]3C=C(C)C4=CC(=O)CC[C@]4(C)[C@H]3CC[C@]2(C)[C@@]1(OC(C)=O)C(C)=O
active: [3] 6.57 µM
not listed: [5] | [7] | [9]
inactive: all other assays above

CC(=O)Oc1ccc2c(c1)CC[C@@H]1[C@@H]2CC[C@]2(C)[C@@H](O)CC[C@@H]12
active: [3] 6.57 µM
inactive: [8] | [4] | [5] | [6] | [10]

CC(=O)OCC(=O)[C@@]1(OC(C)=O)[C@@H](C)C[C@H]2[C@@H]3C[C@H](F)C4=CC(=O)C=C[C@]4(C)[C@@]3(F)[C@@H](O)C[C@@]21C
inactive: [1] | [8] | [4] | [9] | [6] | [10]

CN(C)C(=S)SC(=S)N(C)C
inactive: [7] | [8] | [4] | [9]
active: [2] 3.69 µM | [3] 3.69 µM | [5] 1.31 µM | [10] 4.14 µM

CC(=O)[C@H]1CC[C@H]2[C@@H]3C[C@H](C)C4=CC(=O)CC[C@]4(C)[C@H]3[C@@H](O)C[C@]12C
active: [9] 0.329 µM | [5] 10.4 µM
inactive: [8] | [4] | [6] | [10]

COc1cccc2c1C(=O)c1c(O)c3c(c(O)c1C2=O)C[C@@](O)(C(=O)CO)C[C@@H]3O[C@H]1C[C@H](N)[C@H](O)[C@H](C)O1
active: [7] 9.27 µM | [1] 3.29 µM | [8] 2.61 µM | [2] 0.657 µM | [3] 0.465 µM | [5] 1.47 µM | [6] 5.22 µM

CC(=O)Oc1ccc(C(c2ccc(OC(C)=O)cc2)c2ccccn2)cc1
active: [3] 6.57 µM
not listed: [2]
inactive: all other assays above

CCCCC(=O)O[C@]1(C(=O)CO)CC[C@H]2[C@@H]3CCC4=CC(=O)CC[C@]4(C)[C@H]3[C@@H](O)C[C@@]21C
inactive: [7] | [1] | [4] | [10]

C[C@@H]1C[C@H]2[C@@H]3C[C@H](F)C4=CC(=O)C(Cl)=C[C@]4(C)[C@@]3(F)[C@@H](O)C[C@]2(C)[C@@]1(O)C(=O)CO
inactive: [7] | [9] | [5]

CC(=O)O[C@]1(C(C)=O)CC[C@H]2[C@@H]3C[C@H](C)C4=CC(=O)CC[C@]4(C)[C@H]3CC[C@@]21C
inactive: [1] | [4] | [6] | [10]

CCC(C(=O)OCCN(CC)CC)c1ccccc1 (centres undefined)
active: [3] 10.4 µM
inactive: all other assays above

NC(=O)CC[C@@H]1NC(=O)[C@H](Cc2ccccc2)NC(=O)[C@H](Cc2ccc(O)cc2)NC(=O)CCSSC[C@@H](C(=O)N2CCC[C@H]2C(=O)N[C@@H](CCCN=C(N)N)C(=O)NCC(N)=O)NC(=O)[C@H](CC(N)=O)NC1=O
not listed: [6]
inactive: all other assays above

CC1(C)O[C@@H]2C[C@H]3[C@@H]4C[C@H](F)C5=CC(=O)CC[C@]5(C)[C@H]4[C@@H](O)C[C@]3(C)[C@]2(C(=O)CO)O1
not listed: [3] | [10]
inactive: all other assays above

C[C@]12CCC(=O)C=C1CC[C@H]1[C@@H]3CC[C@](O)(C(=O)CO)[C@@]3(C)C[C@H](O)[C@@]12F
not listed: [3] | [10]
inactive: all other assays above

O=C(CCCN1CCC(O)(c2ccc(Br)cc2)CC1)c1ccc(F)cc1
inactive: [1] | [8] | [4] | [9]
active: [3] 2.61 µM | [5] 18.5 µM

Cc1c2oc3c(C)ccc(C(=O)N[C@@H]4C(=O)N[C@H](C(C)C)C(=O)N5CCC[C@H]5C(=O)N(C)CC(=O)N(C)[C@@H](C(C)C)C(=O)O[C@@H]4C)c3nc-2c(C(=O)N[C@@H]2C(=O)N[C@H](C(C)C)C(=O)N3CCC[C@H]3C(=O)N(C)CC(=O)N(C)[C@@H](C(C)C)C(=O)O[C@@H]2C)c(N)c1=O (I: T[dV]P[Sar][NMeV] / II: T[dV]P[Sar][NMeV]; ester I:1-I:C, II:1-II:C; linker I:N-II:N via Actinocin(9to1))
active: [7] 0.0261 µM | [8] 0.0261 µM | [2] 0.0023 µM | [3] 0.0093 µM | [9] 0.369 µM | [5] 0.0147 µM
inactive: [1] | [4] | [10]
